The text below walks through data of PubChem BioAssay (Tox21).

Unmarked numbers belong to inactive results. Active and inactive are the calls of the source. Unless noted, calls come from the whole dose curve; as a rule, active = well fitted curve in the direction sought with a large enough effect in the repeat runs; inconclusive = weak or mixed curves; inactive = no such curve, though single readings can be large; an effect the other way counts as inactive or inconclusive.

Assay [1] can be described thus: qHTS assay to identify small molecule antagonists of the thyroid receptor (TR) signaling pathway - cell viability counter screen (AID 743064). Note: nearly all actives have a fitted effect of over 50% in size. In outline:
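Plate GH3.TRE-Luc cells; incubate 4 h at 37 °C; add compound, then T3 to 1 nM final; incubate 23.5 h; add CellTiter-Fluor; incubate 30 min at 37 °C, 5% CO2; read fluorescence.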

Assay [2] can be described thus: qHTS assay to identify small molecule antagonists of the thyroid receptor (TR) signaling pathway (AID 743065). Note: series mostly up to about 70 µM; nearly all actives have a fitted effect of over 55% in size. A digest of the protocol:
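Antagonism measured as loss of luciferase signal in GH3 cells stably carrying a TRE-luciferase reporter, co-treated with compound and T3 (1 nM final) for 23.5 h at 37 C. Viability was read in the same well by CellTiter-Fluor.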

The test system of assay [3] is thyroid hormone receptor (rat, GH3 cells). Put plainly: qHTS assay to identify small molecule agonists of the thyroid receptor (TR) signaling pathway (AID 743066; calls by dose curve).
In assay [4] the target is Estrogen receptor (Homo sapiens) (UniProt P03372). Put plainly: qHTS assay to identify small molecule antagonists of the estrogen receptor alpha (ER-alpha) signaling pathway (AID 743069; active = well fitted curve in the direction sought with a large enough effect in the signal ratio in the repeat runs, not every such curve was filed as active; inconclusive = weak or mixed curves, or effect the other way; inactive = no such curve, though single readings can be large or run the other way; the % refers to the signal ratio). In outline:
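Antagonist mode: compounds in DMSO were co-added with 17beta-estradiol to ER-alpha-bla HEK293 cells (2% charcoal-stripped serum) and left 18 h at 37C. Reporter inhibition was measured as FRET fluorescence after 2 h LiveBLAzer substrate at room temperature.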

The nature of assay [5]: qHTS assay to identify small molecule antagonists of the estrogen receptor alpha (ER-alpha) signaling pathway - cell viability counter screen (AID 743074; calls by dose curve;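 note: HEK293 cells carrying ER-alpha-UAS-bla reporter stimulated with 17beta-estradiol; nearly all actives have a fitted effect of over 45% in size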).
The target in assay [6] is Estrogen receptor (Homo sapiens) (UniProt P03372). Put plainly: qHTS assay to identify small molecule agonists of the estrogen receptor alpha (ER-alpha) signaling pathway (AID 743075; calls by dose curve;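 note: HEK293 GripTite cells with ER-alpha and UAS-driven beta-lactamase reporter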; note: potency is the fitted concentration of half-maximal effect).
Sequence of Estrogen receptor (Homo sapiens) (P03372 whole entry, looked up): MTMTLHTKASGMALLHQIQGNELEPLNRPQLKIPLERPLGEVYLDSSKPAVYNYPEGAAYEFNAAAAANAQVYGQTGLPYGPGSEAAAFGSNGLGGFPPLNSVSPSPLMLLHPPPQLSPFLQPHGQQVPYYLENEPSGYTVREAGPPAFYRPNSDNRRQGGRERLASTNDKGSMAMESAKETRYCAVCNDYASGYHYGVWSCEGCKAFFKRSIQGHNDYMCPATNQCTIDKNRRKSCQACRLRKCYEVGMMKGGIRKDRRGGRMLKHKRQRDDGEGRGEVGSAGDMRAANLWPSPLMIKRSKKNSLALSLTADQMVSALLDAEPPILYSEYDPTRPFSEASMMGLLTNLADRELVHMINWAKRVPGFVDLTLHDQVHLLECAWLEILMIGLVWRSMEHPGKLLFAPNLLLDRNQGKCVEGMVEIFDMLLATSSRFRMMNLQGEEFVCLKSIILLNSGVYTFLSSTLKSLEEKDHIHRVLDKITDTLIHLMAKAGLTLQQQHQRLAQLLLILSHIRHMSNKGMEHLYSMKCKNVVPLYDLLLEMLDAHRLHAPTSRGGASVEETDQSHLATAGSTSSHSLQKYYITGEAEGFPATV
The target is the same in assay [7]. Put plainly: qHTS assay to identify small molecule agonists of the estrogen receptor alpha (ER-alpha) signaling pathway using the BG1 cell line (AID 743079). Note: nearly all actives have a fitted effect of over 20% in size. Note: potency is the fitted concentration of half-maximal effect.
Assay [8] is described as follows: qHTS assay to identify small molecule antagonists of the estrogen receptor alpha (ER-alpha) signaling pathway using the BG1 cell line - cell viability counter screen (AID 743081).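 Note: compound given together with 17beta-estradiol as the ER stimulus; series mostly up to about 70 µM; nearly all actives have a fitted effect of over 45% in size.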
Another assay concerns the target Aromatase (Homo sapiens) (UniProt P11511). The experiment in a line: qHTS assay to identify aromatase inhibitors (AID 743083). Note: series mostly up to about 70 µM; nearly all actives have a fitted effect of over 55% in size.
The target in assay [9] is Aryl hydrocarbon receptor (Homo sapiens) (UniProt P35869). Put plainly: qHTS assay to identify small molecule that activate the aryl hydrocarbon receptor (AhR) signaling pathway (AID 743085).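 Note: HG2L7.5c1 human HepG2 liver cells with stably integrated DRE-driven firefly reporter; series mostly up to about 70 µM; nearly all actives have a fitted effect of over 15% in size.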 A digest of the protocol:
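Steps: seed HepG2-AhR-luc cells; allow 5 h at 37C; pin-transfer test compound or vehicle; incubate 24 h at 37C; add viability dye (30 min, 37C) and read fluorescence; add luciferase substrate (30 min, RT) and read luminescence.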

Assay [10] is described as follows: qHTS assay to identify small molecule that activate the aryl hydrocarbon receptor (AhR) signaling pathway - cell viability counter screen (AID 743086).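 Note: HepG2 liver cells carrying the AhR DRE luciferase reporter; series mostly up to about 70 µM; nearly all actives have a fitted effect of over 45% in size.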 In outline:
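Cytotoxicity counter screen: CellTiter-Fluor signal (30 min, 37 C) in 4000 HepG2 cells/well carrying the DRE-luciferase reporter, following 24 h compound exposure at 37 C.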

The target of assay [11] is Peroxisome proliferator-activated receptor gamma (Homo sapiens) (UniProt P37231). The experiment in a line: qHTS assay to identify small molecule agonists of the peroxisome proliferator-activated receptor gamma (PPARg) signaling pathway (AID 743094; active = well fitted activation curve with a large enough effect in the signal ratio in the repeat runs, not every such curve was filed as active; inconclusive = weak or mixed curves, or effect the other way; inactive = no such curve, though single readings can be large or run the other way; the % refers to the signal ratio). A digest of the protocol:
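Agonist activity was taken from a beta-lactamase reporter (FRET substrate, 1 h at room temperature) in HEK293H cells carrying a PPARg UAS-bla construct. Compounds in DMSO were incubated 17 h at 37C after a 5 h cell pre-incubation.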

A short description of assay [12]: qHTS assay to identify small molecule antagonists of the peroxisome proliferator-activated receptor gamma (PPARg) signaling pathway - cell viability counter screen (AID 743194). Note: nearly all actives have a fitted effect of over 55% in size. In outline:
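Viability was measured as CellTiter-Glo luminescence in GeneBLAzer PPARg UAS-bla HEK293H cells. These cells had been exposed 17 h at 37 C to compounds together with rosiglitazone at 50 nM final, with the beta-lactamase readout taken in the same wells.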

Assay [13] can be described thus: qHTS assay for small molecule agonists of the antioxidant response element (ARE) signaling pathway - cell viability counter screen (AID 743203; calls by dose curve; note: nearly all actives have a fitted effect of over 55% in size). In outline: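 Viability counter screen: CellTiter-Glo luminescence, read after 30 min at room temperature, in ARE-bla HepG2 wells. Compound exposure lasted 16 h at 37C/5% CO2, following a 5 h pre-incubation of the cells after plating.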

A short description of assay [14]: qHTS assay for small molecule activators of the heat shock response signaling pathway - cell viability counter screen (AID 743209). Note: nearly all actives have a fitted effect of over 50% in size. A digest of the protocol: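 Cytotoxicity counter screen run in the same wells as the heat-shock bla reporter assay: HeLa HSE-bla cells, 5 h compound exposure at 37 C, viability read by CellTiter-Glo luminescence.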
Assay [15] can be described thus: qHTS assay to identify small molecule antagonists of the estrogen receptor alpha (ER-alpha) signaling pathway using the BG1 cell line (AID 743080; calls by dose curve;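 note: BG1 cells stimulated with 17beta-estradiol alongside compound; series mostly up to about 70 µM; nearly all actives have a fitted effect of over 25% in size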). In outline: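 Quantitative HTS on the Tox21 10K library: BG1 cells with endogenous ER-alpha and ERE-luciferase reporter, 17beta-estradiol stimulation, 21.5 h compound exposure, luminescence endpoint with parallel fluorescence cytotoxicity counter-read.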

The nature of assay [16]: qHTS assay to identify aromatase inhibitors - cell viability counter screen (AID 743084).
Assay [17] can be described thus: qHTS assay for small molecule agonists of the antioxidant response element (ARE) signaling pathway (AID 743202; active = well fitted activation curve with a large enough effect in the signal ratio in the repeat runs, not every such curve was filed as active; inconclusive = weak or mixed curves, or effect the other way; inactive = no such curve, though single readings can be large or run the other way; the % refers to the signal ratio; note: potency is the fitted concentration of half-maximal effect). In outline:
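After 16 hours of compound treatment at 37 C, HepG2 cells with a stably integrated ARE-driven beta-lactamase reporter were loaded 2 hours at room temperature with LiveBLAzer B/G FRET substrate and fluorescence intensity measured.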

Assay [18] can be described thus: qHTS assay for small molecule activators of the heat shock response signaling pathway (AID 743210; active = well fitted activation curve with a large enough effect in the signal ratio in the repeat runs, with a control signal flat, not every such curve was filed as active; inconclusive = weak or mixed curves; the % refers to the signal ratio; note: series mostly up to about 63 µM). In outline: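 Compound exposure lasted 5 h at 37 C in HeLa cells carrying a heat-shock-element-driven beta-lactamase reporter. Read-out: fluorescence intensity after 2.5 h room-temperature loading with LiveBLAzer B/G FRET substrate.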
In assay [19] the target is Peroxisome proliferator-activated receptor gamma (Homo sapiens) (UniProt P37231). The experiment in a line: qHTS assay to identify small molecule antagonists of the peroxisome proliferator-activated receptor gamma (PPARg) signaling pathway (AID 743191; calls by dose curve; note: series mostly up to about 63 µM; nearly all actives have a fitted effect of over 30% in size). A digest of the protocol:
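Beta-lactamase reporter under UAS control in HEK293H PPARg-bla cells; compound treatment 17 h at 37C. Read-out: fluorescence intensity after 1 h room-temperature incubation with LiveBLAzer B/G FRET substrate.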

Sequence of Peroxisome proliferator-activated receptor gamma (Homo sapiens) (P37231 whole entry, looked up): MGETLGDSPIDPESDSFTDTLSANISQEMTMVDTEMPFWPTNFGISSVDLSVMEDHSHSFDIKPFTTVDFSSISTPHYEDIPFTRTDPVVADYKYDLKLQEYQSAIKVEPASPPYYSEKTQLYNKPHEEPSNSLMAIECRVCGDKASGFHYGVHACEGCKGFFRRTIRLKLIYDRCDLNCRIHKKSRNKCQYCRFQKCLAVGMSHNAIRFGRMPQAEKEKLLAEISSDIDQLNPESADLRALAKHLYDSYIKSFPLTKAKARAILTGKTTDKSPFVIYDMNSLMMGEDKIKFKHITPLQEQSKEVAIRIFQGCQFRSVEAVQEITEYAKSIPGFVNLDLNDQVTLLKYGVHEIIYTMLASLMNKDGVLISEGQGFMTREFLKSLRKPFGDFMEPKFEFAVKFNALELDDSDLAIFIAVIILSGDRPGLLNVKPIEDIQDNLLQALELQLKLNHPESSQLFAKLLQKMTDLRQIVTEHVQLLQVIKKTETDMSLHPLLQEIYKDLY
Sequence of Aromatase (Homo sapiens) (P11511 whole entry, looked up): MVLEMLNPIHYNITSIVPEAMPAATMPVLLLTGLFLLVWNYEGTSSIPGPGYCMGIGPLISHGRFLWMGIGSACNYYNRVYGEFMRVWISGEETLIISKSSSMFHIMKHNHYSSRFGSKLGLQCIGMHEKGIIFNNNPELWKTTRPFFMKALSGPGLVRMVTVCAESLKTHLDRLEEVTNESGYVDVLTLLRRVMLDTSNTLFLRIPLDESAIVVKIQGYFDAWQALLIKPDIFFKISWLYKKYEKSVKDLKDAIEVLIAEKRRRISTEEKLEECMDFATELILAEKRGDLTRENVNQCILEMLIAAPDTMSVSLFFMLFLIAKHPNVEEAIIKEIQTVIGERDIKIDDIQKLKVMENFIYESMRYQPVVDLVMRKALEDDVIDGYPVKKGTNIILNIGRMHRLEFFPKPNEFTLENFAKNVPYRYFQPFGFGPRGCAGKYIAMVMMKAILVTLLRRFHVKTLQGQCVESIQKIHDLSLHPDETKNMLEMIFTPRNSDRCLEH
Sequence of Aryl hydrocarbon receptor (Homo sapiens) (P35869 whole entry, looked up): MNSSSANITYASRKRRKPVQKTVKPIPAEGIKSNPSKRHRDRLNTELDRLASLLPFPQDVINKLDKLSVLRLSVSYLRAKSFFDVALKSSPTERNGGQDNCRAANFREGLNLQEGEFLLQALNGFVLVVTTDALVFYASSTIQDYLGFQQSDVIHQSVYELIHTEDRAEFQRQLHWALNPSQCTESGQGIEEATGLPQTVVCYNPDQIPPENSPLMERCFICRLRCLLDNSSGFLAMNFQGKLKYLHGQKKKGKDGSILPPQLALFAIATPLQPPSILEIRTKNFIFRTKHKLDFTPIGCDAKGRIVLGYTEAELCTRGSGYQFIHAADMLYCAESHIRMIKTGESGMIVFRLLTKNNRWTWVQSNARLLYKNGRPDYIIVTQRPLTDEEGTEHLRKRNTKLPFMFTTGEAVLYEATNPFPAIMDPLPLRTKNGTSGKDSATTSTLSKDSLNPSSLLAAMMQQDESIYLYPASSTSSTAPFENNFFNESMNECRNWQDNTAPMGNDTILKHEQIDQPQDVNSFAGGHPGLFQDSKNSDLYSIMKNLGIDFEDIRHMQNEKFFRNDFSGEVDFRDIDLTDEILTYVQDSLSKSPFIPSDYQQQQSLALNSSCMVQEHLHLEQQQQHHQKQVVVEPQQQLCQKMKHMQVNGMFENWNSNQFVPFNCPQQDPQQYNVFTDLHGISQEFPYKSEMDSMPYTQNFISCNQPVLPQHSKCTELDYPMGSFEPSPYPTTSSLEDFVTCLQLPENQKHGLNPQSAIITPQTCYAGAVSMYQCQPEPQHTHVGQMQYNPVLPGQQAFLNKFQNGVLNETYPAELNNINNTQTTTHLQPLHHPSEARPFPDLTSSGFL

For the compound `CC(C)(C)C(=O)/C=C/c1ccc(Cl)cc1`, the Potency result in [1], in [2], in [3], in assay [4], in assay [6] and in [7] was “inactive” in each case. For the same compound, the Potency result (in the assay with Aromatase (Homo sapiens); in [9]; in assay [10]; in assay [12]) was “inactive” throughout. Besides, the outcome in assay [5], in assay [8], in assay [11], in assay [13] and in [14] was inactive.

As to `CCO[Si](C)(OCC)OCC`, the Potency entry in assay [1], in assay [2], in assay [3], in [4], in [6] and in [7] was “inactive” each time. Further, the Potency result (in assay [15]; with Aromatase (Homo sapiens); in assay [16]; in assay [9]; in [10]; in assay [12]) was “inactive” in each case. Also, the Potency result in [17] is “inactive”. For the same compound, the outcome in assay [5], in assay [8], in assay [13], in [14] and in [18] was inactive.

`OCc1ccccn1`: the Potency result in assay [1], in [2], in assay [3], in assay [6], in assay [7] and in assay [15] was “inactive” each time. The Potency result (with Aromatase (Homo sapiens); in assay [16]; in assay [9]; in assay [10]; in assay [12]) was “inactive” each time. In addition, the compound was classed as inactive in [5], in assay [8], in [19], in [13], in [14] and in assay [18]. For the same compound, the Potency in [17] is 11900 nM (active).

On to `NC(=O)CCCCC1CCSS1` (stereo unspecified), for which the Potency entry (in [1]; in assay [2]; in [3]; in assay [15]; with Aromatase (Homo sapiens); in assay [9]) was “inactive” in each case. Further, the Potency result in assay [10] and in [12] was “inactive” throughout. The call in assay [5], in assay [8], in assay [19], in [13], in assay [14] and in [18] was inactive. Moreover, the Potency in assay [6] was 239 nM [inconclusive] (active); in assay [7], 26.6 nM (active).

In the case of `CC(C)COC(=O)C(C)C`, the Potency result in [1], in assay [2], in [3], in assay [4], in assay [6] and in assay [7] was “inactive” in each case. The Potency entry (in assay [15]; with Aromatase (Homo sapiens); in assay [16]; in [9]; in assay [10]; in [12]) was “inactive” throughout. In addition, in assay [17], the Potency result was “inactive”. The outcome in [5], in assay [8], in [13], in [14] and in assay [18] was inactive.

In the case of `CC(=O)O[C@H](CC(=O)[O-])C[N+](C)(C)C`, the Potency entry in [1], in assay [2], in [3], in [4], in [6] and in assay [7] was “inactive” throughout. The Potency result (in [15]; with Aromatase (Homo sapiens); in [16]; in assay [9]; in [10]) was “inactive” in each case. The compound was called inactive in assay [5], in [8], in [19], in assay [13], in [14] and in [18].

On to `O=C(O)CCNC(=O)c1ccc(N=Nc2ccc(O)c(C(=O)O)c2)cc1`, for which the Potency entry in [1], in assay [2], in assay [3], in assay [4], in assay [6] and in assay [7] was “inactive” in each case. Further, the Potency result (in assay [15]; with Aromatase (Homo sapiens); in assay [9]; in [12]; in assay [17]) was “inactive” each time. For the same compound, the compound was classed as inactive in [5], in [11], in assay [19], in assay [13] and in [14].

With `Nc1ccc2cc(S(=O)(=O)O)ccc2c1`, the Potency result in assay [1], in assay [2], in assay [3], in [4], in assay [6] and in [7] was “inactive” in each case. Further, the Potency result (in [15]; in the assay with Aromatase (Homo sapiens); in assay [16]; in [9]; in [12]) was “inactive” throughout. Further, the result in [5], in [8], in assay [13], in [14] and in assay [18] was inactive.

Regarding `CNc1ncnc2nc[nH]c12`, the Potency result in [1], in assay [2], in assay [3], in assay [4], in [6] and in [7] was “inactive” in each case. The Potency result (in assay [15]; with Aromatase (Homo sapiens); in assay [16]; in assay [9]; in assay [10]) was “inactive” throughout. Moreover, the compound was classed as inactive in assay [5], in [8], in [11], in [13], in assay [14] and in [18].
